Measurements as given in PubChem BioAssay (EPA / NIEHS).
Active and inactive are the calls of the source. How the source made its calls: active means hit-call score of the fitted dose curve at least 0.9, where 1 is the maximum; inactive means score below 0.9.

Each compound was assayed on TTR (gene 7276) (assay: CCTE_GLTED_hTTR_0.125uM: CCTE's human Transthyretin (hTTR) Inhibition Assay, with 0.125uM TTR, Great Lakes Toxicology and Ecology Division (GLTED) Lab (AID 2284431);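 further: hits lower the fluorescence signal relative to DMSO baseline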).
Summary of the method: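 Probe-displacement format: chemicals competing for the T4 site release ANSA from 0.125uM TTR during a 2 h incubation, measured by fluorescence at 380 excitation and 475 emission.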
With Fc1ccc(Oc2ccnc3cc(Cl)cc(Cl)c23)cc1 the AC50 was 2.74 µM (active).
With O=C(O)COc1nc(Cl)c(Cl)cc1Cl the AC50 was 6.69 µM (active).
In the case of Oc1ccccc1-c1ccccc1, the AC50 was 14.2 µM (active).
In the case of Cc1ccc(-c2c(Cl)nc(C#N)n2S(=O)(=O)N(C)C)cc1, the AC50 was 0.0946 µM (active).
In the case of CCCN(CCC)c1c([N+](=O)[O-])cc(S(N)(=O)=O)cc1[N+](=O)[O-], the AC50 was 9.88 µM (active).
With CCON=C(CC)C1=C(O)CC(c2c(C)cc(C)cc2C)CC1=O (stereo not given) the AC50 was 9.92 µM (active).
C=CC1(C)OC(=O)N(c2cc(Cl)cc(Cl)c2)C1=O (stereo not given) was tested, and the AC50 was 1.68 µM (active).
With Cc1cc(Cl)ccc1OCC(=O)O the AC50 was 22.1 µM (active).
COC(=O)C(C)Oc1ccc(Oc2ccc(Cl)cc2Cl)cc1 (stereo not given) was tested, and the AC50 was 1.12 µM (active).
With COP(=S)(OC)Oc1nc(Cl)c(Cl)cc1Cl the AC50 was 0.274 µM (active).
